Activity calls are given as the source filed them. Rule for the calls: active = hit-call score of the fitted dose curve at least 0.9, where 1 is the maximum; inactive = score below 0.9.

Usually AC50 stands for the concentration giving half of the maximal activity seen.

Read-out in the first assay: serum amyloid A (SAA), SAA1 (gene 6288)
The assay is described as follows: BSK_CASM3C_SAA: BioMAP Diversity Plus: CASM3C Assay for serum amyloid A (SAA) Biomarker Activity (AID 2283049).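 Note: SAA protein level quantified by ELISA.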 As to conditions: primary human coronary artery smooth muscle cells; actives raise or lower the signal.
For the molecule `CN(C)C(=O)Nc1cccc(C(F)(F)F)c1`, the result was inactive.
For the molecule `COP(=O)(NC(C)=O)SC` (stereo unspecified), the result was inactive.
Turning to `CN(C)NC(=O)CCC(=O)O`, the outcome was inactive.
On to `C[Si](Cn1cncn1)(c1ccc(F)cc1)c1ccc(F)cc1`, for which the result was inactive.
Regarding `CCCOCC(=Nc1ccc(Cl)cc1C(F)(F)F)n1ccnc1`, the outcome was inactive.
On to `CC1=NNC(=O)N(/N=C/c2cccnc2)C1`, for which the outcome was inactive.
For `C#CCC1=C(C)C(OC(=O)C2C(C=C(C)C)C2(C)C)CC1=O` (stereo unspecified), the outcome was inactive.
Same read-out and setting: the result for `COP(=O)(OC)C(O)C(Cl)(Cl)Cl` (stereo unspecified) reads “inactive”; that for `COP(=O)(OC)SCn1c(=O)oc2cc(Cl)cnc21`, “inactive”.
Consider `CCOP(=S)(Oc1cnc(C(C)(C)C)nc1)OC(C)C` (stereo unspecified), for which the outcome was inactive.
Consider `CNC(=O)ON=C(SC)C(=O)N(C)C`, for which the outcome was inactive.
For `CCOP(=S)(OCC)SCCSCC`, the result was inactive.
On to `CNc1cnn(-c2cccc(C(F)(F)F)c2)c(=O)c1Cl`, for which the result was inactive.
With `CC1(C(=O)Nc2ccc(O)c(Cl)c2Cl)CCCCC1`, the result was inactive.
Turning to `CN1COCN(Cc2cnc(Cl)s2)C1=N[N+](=O)[O-]`, the outcome was inactive.
For the molecule `CCCCSP(=O)(SCCCC)SCCCC`, the result was inactive.
For `CC(C1CC1)C(O)(Cn1cncn1)c1ccc(Cl)cc1` (stereo unspecified), the result was inactive.
On to `CC[C@H](C)[C@H]1O[C@]2(C=C[C@@H]1C)C[C@@H]1C[C@@H](C/C=C(\C)[C@@H](O[C@H]3C[C@H](OC)[C@@H](O[C@H]4C[C@H](OC)[C@@H](NC)[C@H](C)O4)[C@H](C)O3)[C@@H](C)/C=C/C=C3\CO[C@@H]4[C@H](O)C(C)=C[C@@H](C(=O)O1)[C@]34O)O2`, for which the AC50 was 9.71 µM (active).
As to `CC(C)=CC1C(C(=O)OCN2C(=O)C3=C(CCCC3)C2=O)C1(C)C` (stereo unspecified), the outcome was inactive.
For `CC(Oc1cccc(Cl)c1)C(=O)O` (stereo unspecified), the outcome was inactive.
The same measure, in the same setting: the result for `CCc1cccc(C)c1N(C(=O)CCl)C(C)COC` (stereo unspecified) reads “inactive”; that for `Cc1nn(-c2cc(NS(C)(=O)=O)c(Cl)cc2Cl)c(=O)n1C(F)F`, “inactive”.
`N#CSCSC#N`: the AC50 is 30.2 µM (active).
On to `Cc1ccn2nc(S(=O)(=O)Nc3c(F)cccc3F)nc2n1`, for which the outcome was inactive.
The same measure, in the same setting: in the case of `C[N+]1(C)CCCCC1` it was “inactive”; in that of `CCCOc1nn(C(=O)NS(=O)(=O)c2ccccc2C(=O)OC)c(=O)n1C`, “inactive”.
On to `Nc1nc(N)nc(NC2CC2)n1`, for which the outcome was inactive.
In the case of `Nc1c(Cl)cc([N+](=O)[O-])cc1Cl`, the result was inactive.
As to `CCc1cccc(CC)c1N(COC)C(=O)CCl`, the outcome was inactive.
As to `CCCSP(=O)(OCC)Oc1ccc(Br)cc1Cl` (stereo unspecified), the result was inactive.
The same measure, in the same setting: the result for `S=C1NCCN1` reads “inactive”; that for `CCOP(=S)(OCC)Oc1ccc([N+](=O)[O-])cc1`, “inactive”.
`CCCCOC(=O)c1ccccc1C(=O)O`: the result was inactive.
Turning to `C#CC(C)(C)NC(=O)c1cc(Cl)cc(Cl)c1`, the result was inactive.
As to `COc1cc(OC)nc(Sc2cccc(Cl)c2C(=O)O)n1`, the result was inactive.

Read-out in the next assay: not listed separately
The assay is described as follows: BSK_CASM3C_SRB: Viability Assessment in the BioMAP Diversity Plus: CASM3C Assay (AID 2283050).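 Note: total protein by SRB staining as cytotoxicity measure in parallel cultures; cells exposed to compound for 24 h.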 To be noted: primary human coronary artery smooth muscle cells.
For the molecule `CN(C)C(=O)Nc1cccc(C(F)(F)F)c1`, the result was inactive.
Consider `COP(=O)(NC(C)=O)SC` (stereo unspecified), for which the result was inactive.
Take `CN(C)NC(=O)CCC(=O)O`: the outcome was inactive.
Take `C[Si](Cn1cncn1)(c1ccc(F)cc1)c1ccc(F)cc1`: the result was inactive.
For `CCCOCC(=Nc1ccc(Cl)cc1C(F)(F)F)n1ccnc1`, the result was inactive.
On to `CC1=NNC(=O)N(/N=C/c2cccnc2)C1`, for which the outcome was inactive.
On the same count and under the same terms, the result for `C#CCC1=C(C)C(OC(=O)C2C(C=C(C)C)C2(C)C)CC1=O` (stereo unspecified) reads “inactive”; that for `COP(=O)(OC)C(O)C(Cl)(Cl)Cl` (stereo unspecified), “inactive”.
As to `COP(=O)(OC)SCn1c(=O)oc2cc(Cl)cnc21`, the half-maximal activity concentration (AC50) was 24.7 µM (active).
On to `CCOP(=S)(Oc1cnc(C(C)(C)C)nc1)OC(C)C` (stereo unspecified), for which the outcome was inactive.
`CNC(=O)ON=C(SC)C(=O)N(C)C`: the outcome was inactive.
Turning to `CCOP(=S)(OCC)SCCSCC`, the outcome was inactive.
For `CNc1cnn(-c2cccc(C(F)(F)F)c2)c(=O)c1Cl`, the result was inactive.
Consider `CC1(C(=O)Nc2ccc(O)c(Cl)c2Cl)CCCCC1`, for which the outcome was inactive.
For the molecule `CN1COCN(Cc2cnc(Cl)s2)C1=N[N+](=O)[O-]`, the outcome was inactive.
`CCCCSP(=O)(SCCCC)SCCCC`: the AC50 was 31.7 µM (active).
For `CC(C1CC1)C(O)(Cn1cncn1)c1ccc(Cl)cc1` (stereo unspecified), the outcome was inactive.
Take `CC[C@H](C)[C@H]1O[C@]2(C=C[C@@H]1C)C[C@@H]1C[C@@H](C/C=C(\C)[C@@H](O[C@H]3C[C@H](OC)[C@@H](O[C@H]4C[C@H](OC)[C@@H](NC)[C@H](C)O4)[C@H](C)O3)[C@@H](C)/C=C/C=C3\CO[C@@H]4[C@H](O)C(C)=C[C@@H](C(=O)O1)[C@]34O)O2`: the AC50 was 11.6 µM (active).
As for `CC(C)=CC1C(C(=O)OCN2C(=O)C3=C(CCCC3)C2=O)C1(C)C` (stereo unspecified), the result was inactive.
`CC(Oc1cccc(Cl)c1)C(=O)O` (stereo unspecified): the outcome was inactive.
Still for that read-out and setting: in the case of `CCc1cccc(C)c1N(C(=O)CCl)C(C)COC` (stereo unspecified) it was “inactive”; in that of `Cc1nn(-c2cc(NS(C)(=O)=O)c(Cl)cc2Cl)c(=O)n1C(F)F`, “inactive”.
Consider `N#CSCSC#N`, for which the AC50 is 14.6 µM (active).
As to `Cc1ccn2nc(S(=O)(=O)Nc3c(F)cccc3F)nc2n1`, the result was inactive.
With `C[N+]1(C)CCCCC1`, the outcome was inactive.
Consider `CCCOc1nn(C(=O)NS(=O)(=O)c2ccccc2C(=O)OC)c(=O)n1C`, for which the result was inactive.
Consider `Nc1nc(N)nc(NC2CC2)n1`, for which the result was inactive.
As for `Nc1c(Cl)cc([N+](=O)[O-])cc1Cl`, the outcome was inactive.
Regarding `CCc1cccc(CC)c1N(COC)C(=O)CCl`, the outcome was inactive.
Take `CCCSP(=O)(OCC)Oc1ccc(Br)cc1Cl` (stereo unspecified): the result was inactive.
For `S=C1NCCN1`, the result was inactive.
Turning to `CCOP(=S)(OCC)Oc1ccc([N+](=O)[O-])cc1`, the result was inactive.
Regarding `CCC(=O)Nc1ccc(Cl)c(Cl)c1`, the result was inactive.
As for `CCCCOC(=O)c1ccccc1C(=O)O`, the outcome was inactive.
The same measure, in the same setting: the result for `C#CC(C)(C)NC(=O)c1cc(Cl)cc(Cl)c1` reads “inactive”.
Same read-out and setting: the result for `COc1cc(OC)nc(Sc2cccc(Cl)c2C(=O)O)n1` reads “inactive”.

For the origin of these results see PubChem BioAssay (EPA / NIEHS).
